Results as given in PubChem BioAssay AID504861 (Broad Institute, 2011).
About 290 (24%) of roughly 1,200 compounds were called active. Not shown: some 3% with an inconclusive outcome. A selection follows. Entries with a potency or affinity are not part of this list. Unmarked numbers belong to inactive results.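 How the source made its calls: active means compounds lowering cell viability signal with fitted half-maximal concentration at most ten times their highest tested concentration; inconclusive means flat fit with 30 to 70% signal loss, or poor fit; inactive means the rest.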

Assay: HEK293T cell viability reduction, dose response, cytotoxicity control for LMP1 NF-kB inhibitor project, CellTiter-Glo luminescence, cherry-picks (AID 504861)
Conditions: CellTiter-Glo ATP luminescence, 48 h; series mostly up to 26 µM; activity change, negative = cytotoxicity: at the top concentration

| Compound | activity change, negative = cytotoxicity [%] |
| --- | --- |
| CCN(CC)c1ccc(NC(=O)c2cccc(F)c2)c(C)c1 | 1.9 |
| COc1ccccc1N1CCN(CCCNC(=O)C2CCCN(c3ncnc4c3nc3n4CCCCC3)C2)CC1 (stereo not drawn) | -8.21 |
| CNC(=O)c1[nH]cnc1C(=O)N[C@@H](CCCCNC(=O)OC(C)(C)C)C(=O)OC(C)(C)C | 1.6 |
| CCOC(=O)c1c(-n2cccc2)sc2c1CCCC2=O | 7.85 |
| Cc1ccccc1C(=O)c1c[nH]c(C(=O)NCc2ccco2)c1 | 12.1 |
| O=c1c2cnn(-c3ccccc3)c2nc(-c2cccs2)n1-c1ccc(Cl)cc1 | -3.75 |
| Cc1ccc(OCC(=O)NNC(=S)NC(=O)C2CCCCC2)c(C)c1 | -1.86 |
| N#Cc1c(NC(=O)CCCC(=O)O)sc2c1CCCCC2 | 7.69 |
| COC(=O)CCNc1ccc2c(c1)OCCO2 | -7.17 |
| COc1ccc(C(=O)OCC(=O)c2c[nH]c3ccccc23)cc1OC | 0.68 |
| Clc1ccc(-c2nnc(NC3=NCCCCC3)o2)cc1 | -3.14 |
| O=C(O)c1ccc(-n2cncn2)c([N+](=O)[O-])c1 | 0.957 |
| CN(C)c1ccnc2sc(C(N)=O)c(N)c12 | 2.86 |
| Cc1ccc(CNC(=O)C2CCN(S(=O)(=O)c3c(C)noc3/C=C/c3ccco3)CC2)cc1 | 2.54 |
| Cc1nc(N)nc(SCc2ccc([N+](=O)[O-])cc2)c1N | 11.7 |
| COc1cc(C(=O)Oc2ccccc2/C=N/NC(=O)c2ccc(C)c(Cl)c2)cc(OC)c1OC | 2.62 |
| COc1cc(/C=N/NC(=O)c2cccc(S(=O)(=O)N3CCOCC3)c2)cc(OC)c1O | -1.07 |
| CCCCCC(=O)NC(=S)Nc1ccc(Br)cc1C | 5.46 |
| O=C(N/N=C/c1cccc(O)c1)c1ccc2c(c1)OCCO2 | 1.25 |
| Cc1cccc(C)c1NC(=O)CN(C)C(=O)c1ccc(-c2cccc(C(F)(F)F)c2)o1 | -5.78 |
| COCCNC(=O)C(=O)NCC1OCCN1C(=O)c1ccc(Cl)cc1 (stereo not drawn) | 8.08 |
| COC(=O)c1ccc(/C=C(/NC(=O)c2ccccc2)C(=O)N2CCOCC2)cc1 | 1.26 |
| Cc1ccc(N=c2c([N+](=O)[O-])nn(-c3ccc4c(c3)OCCO4)n2O)cc1F | 23.8 |
| COc1ccc(C(=O)NC(=S)NNC(=O)c2ccc3ccccc3n2)cc1 | 1.74 |
| CC(=O)Nc1ccc(OCC(O)CNC(C)C)cc1 (stereo not drawn) | 5.57 |
| COc1ccc(-c2cnc(NCc3cc4c(cc3[N+](=O)[O-])OCO4)n2C)cc1 | 6.75 |
| Cc1ccc(-n2c(C)c([N+](=O)[O-])c3ccc(O)c(CN(C)C)c32)cc1 | -4.92 |

| Compound | activity change, negative = cytotoxicity [%] |
| --- | --- |
| O=C(Nc1ncccc1O)c1ccc(S(=O)(=O)NCc2ccco2)cc1 | -2.08 |
| O=C(/C=C/Nc1ccc(Br)cc1F)c1ccccc1 | -4.86 |
| CC(=O)c1c(C)[nH]c(C(=O)Nc2ccc(C)cn2)c1C | 5.29 |
| COc1ccccc1C=NN=Cc1ccccc1O | 5.09 |
| CN(C)c1cccc(C(=O)N/N=C/c2ccccc2F)c1 | -0.047 |
| Cc1ccsc1/C=N/NC(=O)c1ccc2c(c1)OCCO2 | -4.75 |
| CCc1nnc(NC(=O)c2ccc(S(=O)(=O)N3CCOCC3)cc2)s1 | 5.76 |
| CCCn1c(C)cc(C(=O)COC(=O)c2ccc[nH]c2=O)c1C | 3.28 |
| CCn1c2ccccc2c2cc(/C=C(/C#N)C(N)=S)ccc21 | -9.81 |
| Oc1c(N=NC(=S)Nc2ccccc2F)c2ccccc2n1Cc1cccc(Cl)c1 | 2.68 |
| COC(=O)C1=C(C)N(c2cc(C)cc(C)c2)/C(=C/c2ccc(O)cc2)C1=O | 0.245 |
| O=C(CN1CCN(S(=O)(=O)c2ccc(F)cc2)CC1)Nc1cccc(C(F)(F)F)c1 | 3.31 |
| COC(=O)/C=C/C(=O)Nc1cccc(C(F)(F)F)c1 | 9.97 |
| CCOc1ccc(C(=O)Nc2nnc(SCC(=O)NCC3CCCO3)s2)cc1 (stereo not drawn) | 10.5 |
| CN=C1S/C(=C\c2ccc(O)c(Br)c2)C(=O)N1C | 6.54 |
| CC(=O)O[C@H]1CC[C@@]2(C)C(=CC[C@H]3[C@@H]4CC[C@H](C(C)=O)[C@@]4(C)CC[C@@H]32)C1 | -0.254 |
| NC(=O)C1(Nc2ccc([N+](=O)[O-])cc2)CCCC1 | -8.21 |
| Cc1ccccc1Cn1c(O)c(N=NC(=S)Nc2ccccc2F)c2ccccc21 | 8.25 |
| CCOc1ccc(NC(=O)Cn2cc(C(=O)CC)c3ccccc32)cc1 | 9.94 |
| O=C(O)c1ccc(N/N=C/c2ccc3ncccc3c2)cc1 | 18.4 |
| COc1cccc(C(=O)Nc2nc3ccccc3[nH]2)c1 | -10.2 |
| O=C(CSc1nc2ccccc2c(=O)n1CCCN1CCOCC1)Nc1ccc(Br)cc1 | 5.39 |
| CC(C)(C)c1ccc(C(=O)Nc2nnc(SCC(=O)NCC3CCCO3)s2)cc1 (stereo not drawn) | 6.78 |
| CCC(Oc1ccccc1)C(=O)NC1CCSC1=O (stereo not drawn) | 11.1 |
| O=C(NC1CCCCC1)N1CCN(c2ccc([N+](=O)[O-])cc2)CC1 | -5.64 |
| CCOC(=O)c1sc2nc(C)nc(NCc3ccccc3)c2c1C | -0.055 |
